Data as given in article PMC5540273 (PLoS ONE, 2017).

Columns and labels:
Settings in all cases: concentration: 1 μM, replicates: in singlicate; n = 1
BTK = tested on: BTK
BUB1 = tested on: BUB1
CAMK1B = tested on: CAMK1B
CAMK1D = tested on: CAMK1D
CAMK1G = tested on: CAMK1G
CAMK1 = tested on: CAMK1
CAMK2A = tested on: CAMK2A
CAMK2B = tested on: CAMK2B
CAMK2D = tested on: CAMK2D
CAMK2G = tested on: CAMK2G
CAMK4 = tested on: CAMK4
CAMKK1 = tested on: CAMKK1
CAMKK2 = tested on: CAMKK2
CASK = tested on: CASK
CDC2L1 = tested on: T1, CDC2L1
T1 construct: gene CDK11B

CDC2L2 = tested on: CDC2L2
CDC2L5 = tested on: T2, CDC2L5
T2 construct: gene CDK13

CDK11 = tested on: T3, CDK11
T3 construct: gene CDK19

CDK2 = tested on: CDK2
CDK3 = tested on: CDK3
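Further: KINOMEscan kinase panel screen.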

SMILES	%Inh (BTK) [%]	%Inh (BUB1) [%]	%Inh (CAMK1B) [%]	%Inh (CAMK1D) [%]	%Inh (CAMK1G) [%]	%Inh (CAMK1) [%]	%Inh (CAMK2A) [%]	%Inh (CAMK2B) [%]	%Inh (CAMK2D) [%]	%Inh (CAMK2G) [%]	%Inh (CAMK4) [%]	%Inh (CAMKK1) [%]	%Inh (CAMKK2) [%]	%Inh (CASK) [%]	%Inh (CDC2L1) [%]	%Inh (CDC2L2) [%]	%Inh (CDC2L5) [%]	%Inh (CDK11) [%]	%Inh (CDK2) [%]	%Inh (CDK3) [%]
CC[C@@H]1CO[C@H](C(=O)Nc2ccccc2)CN1c1cc(-c2ccc3c(N)n[nH]c3c2)nc(NC)n1 [GSK2376236]	0	0	29	19	13	7	0	0	21	6	0	5	22	8	8	14	0	12	0	9
O=c1cc(N2CCOCC2)nc2n(Cc3ccccc3F)ccn12 [GSK2297428]	0	0	0	16	5	15	0	0	7	15	0	5	3	79	0	12	0	0	0	0
Cn1cnc2c(N)ncnc21 [SKF-97623]	0	22	41	0	0	0	0	0	0	0	7	0	0	7	0	0	0	0	44	0
CC(C)c1cc(-c2ccc3c(N)n[nH]c3c2)nc(N)n1 [GSK2250882]	0	60	0	23	6	21	0	0	8	23	0	0	18	21	0	5	0	0	0	5
COC(=O)C(NC(=O)NC1CCN(c2ccnc(Nc3ccc(F)cc3)n2)C1)c1ccccc1 (stereo not shown) [GSK1379712]	18	37	35	5	0	9	0	0	11	19	0	25	23	2	0	17	0	54	81	19
CNc1nc(-c2ccc3c(N)n[nH]c3c2)cc(N2C[C@@H](C(=O)Nc3ccccc3)CC[C@H]2C)n1 [GSK2298859]	0	22	6	25	6	28	87	82	21	21	0	21	29	24	0	21	0	0	0	0
Cl.Cl.Cl.N#Cc1ccc(CCNc2nccc(-c3cccc(CN4CCNCC4)c3)n2)cc1 [GSK2137462]	0	0	0	29	24	31	11	3	28	27	1	35	22	0	0	6	0	0	0	0
CCn1c(-c2ccccc2)nc2cnccc21 [SB-733416]	0	2	44	8	0	0	0	0	0	0	13	0	0	18	0	0	98.3	0	12	19
